In PubChem BioAssay (Tox21):
Records with an inconclusive call do not appear. Active and inactive are the calls of the source. Unless noted, calls follow the shape of the full dose curve.

Columns and labels:
[1] = qHTS assay to identify small molecule agonists of the vitamin D receptor (VDR) signaling pathway - cell viability counter screen (AID 743224; active = well fitted curve in the direction sought with a large enough effect in the repeat runs; an effect the other way counts as inactive or inconclusive; also: series mostly up to about 63 µM; nearly all actives have a fitted effect of over 50% in size)
Procedure, shortened: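 VDR-bla cells, 4 h after plating, exposed to compounds for 16 h at 37C; viability then read in the same wells as CellTiter-Glo luminescence after 30 min at room temperature, following the bla FRET read.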

[2] = qHTS assay to identify small molecule antagonists of the vitamin D receptor (VDR) signaling pathway - cell viability counter screen (AID 743225; active = well fitted curve in the direction sought with a large enough effect in the repeat runs; an effect the other way counts as inactive or inconclusive; also: nearly all actives have a fitted effect of over 50% in size)
Procedure, shortened: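 Cytotoxicity toward the VDR-bla HEK 293T line was scored by ATP-based CellTiter-Glo luminescence, read in the wells already used for the beta-lactamase readout after 16 h compound treatment under 3 nM 1-alpha,25-dihydroxyvitamin D3 stimulation.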

[3] = qHTS assay to identify small molecule agonists of the NFkB signaling pathway - cell viability counter screen (AID 1159515); also: series mostly up to about 61 µM; nearly all actives have a fitted effect of over 55% in size
Procedure, shortened: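 NFkB-bla ME-180 cells, 2,000/well, plated overnight at 37 C; compound added for 5 hr at 37 C. Viability read in the same wells as the bla reporter, by CellTiter-Glo luminescence after 30 min at room temperature.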

[4] = qHTS assay to identify small molecule agonists of the endoplasmic reticulum stress response signaling pathway (AID 1159516; active = well fitted activation curve with a large enough effect in the signal ratio in the repeat runs, not every such curve was filed as active; the % refers to the signal ratio)
Procedure, shortened: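 CellSensor ESRE-bla HeLa cells, 1,500 per well, plated overnight, then exposed to compounds for 5 hr at 37 C. Beta-lactamase reporter read with LiveBLAzer B/G FRET substrate after 2 hr at room temperature, 405 nm excitation, 460 and 530 nm emission.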

[5] = qHTS assay to identify small molecule agonists of the endoplasmic reticulum stress response signaling pathway - cell viability counter screen (AID 1159517);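 also: HeLa cells carrying an ER stress response element beta-lactamase reporter; series mostly up to about 61 µM; nearly all actives have a fitted effect of over 50% in size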
Procedure, shortened: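 Luminescence readout: CellTiter-Glo, 30 min RT, same wells as the ESRE-bla reporter read. HeLa ESRE-bla, 1,500 cells/well, o/n 37 C; cpd 5 hr 37 C/5% CO2.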

[6] = qHTS assay to identify small molecule antagonists of the retinoid-related orphan receptor gamma (ROR-gamma) signaling pathway - cell viability counter screen (AID 1159520; active = well fitted curve in the direction sought with a large enough effect in the repeat runs; an effect the other way counts as inactive or inconclusive; also: nearly all actives have a fitted effect of over 50% in size)
Procedure, shortened: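 Tet-on ROR gamma CHO cells (1,000/well) were plated 4 hr, given compounds in DMSO for 2 hr at 37 C, then induced with 1 uM final doxycycline for 16 hr. Viability was read as ATP by CellTiter-Glo luminescence after 30 min.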

[7] = qHTS assay to identify small molecule agonists of the AP-1 signaling pathway - cell viability counter screen (AID 1159525); also: nearly all actives have a fitted effect of over 55% in size
Procedure, shortened: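 ME-180 AP-1-bla, 2500 cells/well, Opti-MEM + 0.5% dialyzed FBS; overnight 37 °C; cpd 15-pt titration, 5 h 37 °C; CellTiter-Glo 30 min RT; luminescence read; normalised to TOAB and DMSO controls.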

[8] = qHTS assay to identify small molecule agonists of the AP-1 signaling pathway (AID 1159526); also: potency is read from the fitted curve at half-maximal effect
[9] = molecular target: Retinoic acid receptor RXR-alpha (Homo sapiens) (UniProt P19793); assay: qHTS assay to identify small molecule agonists of the RXR signaling pathway (AID 1159527); also: nearly all actives have a fitted effect of over 35% in size; also: potency is read from the fitted curve at half-maximal effect
Procedure, shortened: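 Reporter activation is measured as beta-lactamase activity via FRET substrate cleavage (emission 460/530 nm) in HEK 293T cells expressing an RXR-alpha-driven bla construct, following 16 hr compound exposure at 37 C.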

[10] = molecular target: Nuclear receptor ROR-gamma (Homo sapiens) (UniProt P51449); assay: qHTS assay to identify small molecule antagonists of the retinoid-related orphan receptor gamma (ROR-gamma) signaling pathway (AID 1159521; active = well fitted curve in the direction sought with a large enough effect in the repeat runs; an effect the other way counts as inactive or inconclusive)
Procedure, shortened: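 Readout: ONE-Glo luciferase luminescence, 30 min at room temperature. System: Tet-on RORγ CHO, RORE-LUC. Sequence: compound 2 h, doxycycline 1 uM final, 16 h at 37 C.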

Measured: Potency

Chain of Retinoic acid receptor RXR-alpha (Homo sapiens) (P19793 whole entry, looked up): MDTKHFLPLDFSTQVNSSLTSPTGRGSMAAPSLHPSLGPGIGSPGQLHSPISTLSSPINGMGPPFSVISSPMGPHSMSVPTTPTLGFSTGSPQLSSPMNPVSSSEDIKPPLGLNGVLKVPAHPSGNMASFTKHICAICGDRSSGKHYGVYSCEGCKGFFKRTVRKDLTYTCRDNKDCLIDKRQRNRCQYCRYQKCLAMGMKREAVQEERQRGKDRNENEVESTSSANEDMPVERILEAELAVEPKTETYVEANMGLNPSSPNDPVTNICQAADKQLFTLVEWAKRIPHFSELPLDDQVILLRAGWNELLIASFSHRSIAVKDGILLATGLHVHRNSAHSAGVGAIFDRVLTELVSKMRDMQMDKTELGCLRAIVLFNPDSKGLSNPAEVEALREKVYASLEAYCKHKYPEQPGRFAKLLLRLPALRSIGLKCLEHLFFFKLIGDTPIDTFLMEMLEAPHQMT

CCOc1ccc(N=Nc2ccc(/C=C/c3ccc(N=Nc4ccc(OCC)cc4)cc3S(=O)(=O)O)c(S(=O)(=O)O)c2)cc1
not listed: [9] | [10]
inactive: all other assays above

O=C1OC(CN2CCOCC2)CN1/N=C/c1ccc([N+](=O)[O-])o1 (stereo unspecified)
not listed: [1] | [10]
inactive: all other assays above

CC(C)C[C@H]1C(=O)N2CCC[C@H]2[C@]2(O)O[C@](NC(=O)[C@@H]3C=C4c5cccc6[nH]c(Br)c(c56)C[C@H]4N(C)C3)(C(C)C)C(=O)N12
not listed: [9] | [10]
inactive: all other assays above

CN(C)C(=O)NC1(c2ccccc2)CCN(CC[C@@]2(c3ccc(F)c(F)c3)CN(C(=O)c3ccccc3)CCO2)CC1
not listed: [9] | [10]
inactive: all other assays above

C[C@@H]1C[C@H]2[C@@H]3CCC4=CC(=O)C=C[C@]4(C)[C@@]3(F)[C@@H](O)C[C@]2(C)[C@@]1(O)C(=O)COC(=O)c1ccncc1
not listed: [1] | [10]
inactive: all other assays above

COc1cc(Cl)c(OC)cc1N
not listed: [1] | [10]
inactive: all other assays above

O=C(O)c1nc(Cl)c(Cl)c(Cl)c1Cl
not listed: [2] | [9] | [10]
inactive: all other assays above

c1cc(CCCc2ccncc2)ccn1
not listed: [1] | [10]
inactive: all other assays above

CC(C)(O)c1ccc(CNC(=O)c2cccnc2Oc2ccc(F)cc2)cc1
not listed: [9] | [10]
inactive: all other assays above

CC(=O)c1cccc([N+](=O)[O-])c1
not listed: [9] | [10]
inactive: all other assays above

CCN(CC)CCOC(=O)C(Cc1cccc2ccccc12)CC1CCCO1 (stereo unspecified)
active: [8] 21.3 µM
not listed: [9] | [10]
inactive: all other assays above

CC(C)OC(=O)C(C)N(C(=O)c1ccccc1)c1ccc(F)c(Cl)c1 (stereo unspecified)
not listed: [2] | [9] | [10]
inactive: all other assays above

CCc1cc(C2=C(C(=O)O)N(c3ccccc3C(F)(F)F)S(=O)(=O)c3ccccc32)cc2c1OCO2
not listed: [9] | [10]
inactive: all other assays above

CCCCC1=NC2(CCCC2)C(=O)N1Cc1ccc(-c2ccccc2-c2nn[nH]n2)cc1
not listed: [1] | [10]
inactive: all other assays above

COC(=O)c1ccc(I)cc1S(=O)(=O)NC(=O)Nc1nc(C)nc(OC)n1
not listed: [9] | [10]
inactive: all other assays above

COC(C)(C)CCO
not listed: [1] | [10]
inactive: all other assays above

Nc1ccccc1S(=O)(=O)c1ccccc1
not listed: [10]
inactive: all other assays above

CO[C@@H]1[C@H](OC(=O)/C=C/C=C/C=C/C=C/C(=O)O)CC[C@]2(CO2)[C@H]1[C@@]1(C)O[C@@H]1CC=C(C)C
not listed: [9] | [10]
inactive: all other assays above

COc1cccc(N(C)C(=S)Oc2ccc3c(c2)CCCC3)n1
not listed: [9] | [10]
inactive: all other assays above

C=CCOC(=O)CCC1CCCCC1
not listed: [9] | [10]
inactive: all other assays above

Cc1oc(-c2ccccc2)nc1CCOc1cccc2c1ccn2CCC(=O)O
active: [9] 17.4 µM
not listed: [1] | [8] | [10]
inactive: all other assays above

COc1ccc(C(=O)Nc2nc3ccccc3c(NCc3ccccc3)c2C#N)cc1
not listed: [5] | [8] | [9]
inactive: all other assays above

C[C@@H]1C[C@H]2O[C@@]3(O[C@@H]2C(C)(C)O)[C@H](O)[C@@]2(C)[C@@H]4CC[C@H]5C(C)(C)[C@@H](O[C@@H]6OC[C@@H](O)[C@H](O)[C@H]6O)CC[C@@]56C[C@@]46CC[C@]2(C)[C@@H]13
inactive: [2] | [3] | [4] | [6] | [10] | [7]

Clc1ccc(Cn2c(CN3CCCC3)nc3ccccc32)cc1
inactive: [1] | [3] | [4] | [5] | [6] | [7]

CN(C)CCN(Cc1ccc(Cl)cc1)c1ccccn1
inactive: [2] | [3] | [4] | [5] | [6] | [7]
